From PubChem BioAssay
Sampled rows, rich in hits. Any-hit rate of the full collection: about 0.57%.
12-hLO inh – 12-hLO (ALOX12) enzyme inhibition. P18054. purified 12-hLO, xylenol orange hydroperoxide absorbance. Potency, µM (doses to about 57.1 µM), for inactives: top-dose activity change, negative = inhibition, hits mostly inhibitors. hit rate 0.12% among 150,000. AID 1452; note: potency is the fitted concentration of half-maximal effect; nearly all actives have a fitted effect of over 55% in size
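Hydroperoxide formation by human 12-lipoxygenase from 40 uM arachidonic acid was followed colorimetrically via ferric-xylenol orange complex, using the 573/405 nm absorbance ratio. Enzyme concentration was 150 nM, with 30 min reaction at room temperature.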
IMPase Li cell – membrane-permeable IMPase blocker, potentiated with lithium; hit rate 0.35% among 210,000; CHO-M1 cells, IP1 TR-FRET (IP-One), carbachol + lithium; Potency, µM (highest dose often 59.4 µM), inactives show at the top dose activity, negative = IMPase inhibition, actives largely listed as inhibitors;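 note: IP1 builds up when IMPase is blocked and the TR-FRET signal falls; potency is the fitted concentration of half-maximal effect; plate controls were basal vehicle for no effect and high inhibitor control for full effect; nearly all actives have a fitted effect of over 50% in size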
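CHO cells stably expressing M1 receptor (2000/well, cultured 16–30 h) treated 30 min at 37C with compound plus low lithium. Cytosolic IP1 by TR-FRET (665/620 ratio and 620 channel) after 10 min lysis; AC50 by Hill fit.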
IMPase inh – cell-permeable inhibitors of inositol monophosphatase (IMPase); CHO-M1 cells, IP1 accumulation, HTRF TR-FRET ratio; inhibition (IP1 accumulation), % at 46.1 µM; 120,000 tested, under 10 active; active = well fitted curve in the direction sought with a large enough effect in the signal ratio, not every such curve was filed as active; inconclusive = small, poorly fitted or top-dose-only effect, or a change in a side signal; inactive = no such curve, though single readings can be large or run the other way; the % refers to the signal ratio;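 note: cells stimulated with carbachol in lithium chloride buffer; plate controls were DMSO basal wells for no effect and reference inhibitor wells for full effect; higher means more IMPase inhibition seen as more IP1 and lower FRET ratio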
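Seeded CHO-M1 cells were dosed with compound at up to 46 uM, stimulated with carbachol for 30 min, then lysed in IP-One detection reagents. Higher IP1 lowers the TR-FRET signal.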
ALOX15B inhib – blocks human 15-lipoxygenase 2 activity | O15296 | purified 15hLO-2, xylenol orange hydroperoxide absorbance | Potency, µM (titrated, usually from 57.1 µM), for inactives: at the top dose activity change, negative = inhibition, actives largely listed as inhibitors | hit rate 0.56% among 110,000; note: potency is the fitted concentration of half-maximal effect; nearly all actives have a fitted effect of over 60% in size
Target sequence (O15296 whole entry, looked up): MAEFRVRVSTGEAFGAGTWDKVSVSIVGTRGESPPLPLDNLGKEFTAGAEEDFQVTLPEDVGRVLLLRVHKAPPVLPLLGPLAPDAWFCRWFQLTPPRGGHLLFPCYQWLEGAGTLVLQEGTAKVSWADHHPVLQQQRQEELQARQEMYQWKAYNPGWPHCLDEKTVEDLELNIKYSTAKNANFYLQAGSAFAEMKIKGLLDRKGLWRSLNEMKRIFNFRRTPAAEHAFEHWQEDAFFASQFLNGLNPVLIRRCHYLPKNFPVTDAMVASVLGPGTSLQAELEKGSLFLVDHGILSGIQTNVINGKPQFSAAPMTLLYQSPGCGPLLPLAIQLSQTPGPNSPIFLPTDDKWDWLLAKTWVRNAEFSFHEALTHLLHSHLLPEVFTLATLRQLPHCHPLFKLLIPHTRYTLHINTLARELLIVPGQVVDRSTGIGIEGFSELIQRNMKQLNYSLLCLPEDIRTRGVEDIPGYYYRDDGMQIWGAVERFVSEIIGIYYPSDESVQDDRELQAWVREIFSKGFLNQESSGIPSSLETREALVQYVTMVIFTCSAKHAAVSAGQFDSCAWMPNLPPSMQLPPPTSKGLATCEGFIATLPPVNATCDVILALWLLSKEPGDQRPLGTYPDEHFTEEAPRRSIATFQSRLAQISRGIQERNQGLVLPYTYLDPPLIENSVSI
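Read-out: hydroperoxide product oxidises ferrous iron, measured as xylenol orange complex via the 573-to-405 nm absorbance ratio after 30 min. Reaction: 50 nM enzyme, 15 min compound preincubation, 45 uM arachidonic acid, 90 min RT, Hepes pH 7.5 with Triton X-100.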
Numbers without * were called inactive; ? = inconclusive; / = no result given; ! = repeats disagree; [ ] = dose if it differs, or a comment. Unless noted, calls come from the whole dose curve; as a rule, active = well fitted curve in the direction sought with a large enough effect; inconclusive = small, poorly fitted or top-dose-only effect, or another doubt; inactive = no such curve, though single readings can be large; an effect the other way counts as inactive or inconclusive. Unless noted, % is set by controls: 0 for no effect and ±100 for the full control effect.

SMILES | 12-hLO inh | IMPase Li cell | IMPase inh | ALOX15B inhib
COc1cccc2c(=O)n(CC(=O)Nc3cccc(F)c3)ccc12 | -4.0% | 14.1µM* | -22.9 | -9.9%
CC(C)C1=Nc2cccc3cccc(c23)N1 | -2.7% | 18.0%[38.3 µM] | 6.6 | 10µM*
O=C(CCCN1C(=O)c2ccccc2C1=O)Nc1c2c(nc3c1CCC3)CCC2 | 2.6% | 11.2µM* | 10.2 | /
O=C(O)CCSc1nc2ccccc2c(=O)[nH]1 | 3.2% | 5.2% | 4.2 | /
COc1ccc(-c2csc(C3=C(O)CN(Cc4ccc(Cl)cc4)C3=N)n2)cc1OC | -1.6% | 27.5%[38.3 µM] | -0.6 | -6.0%
O[C@@H](c1cc(C(F)(F)F)nc2c(Cl)cc(Cl)cc12)[C@@H]1CCCCN1 | 3.2%[11.4 µM] | / | / | 32.4%[11.4 µM]
COc1ccc(-c2nc3cnc(Oc4cccc(Cl)c4)nc3n(C3CC3)c2=O)cc1 | / | ? | / | -2.8%
COc1ccc(-c2noc(-c3ccccc3Cl)n2)cc1OC | 4.9% | 8.91µM* | 2.2 | 2.5%
COc1cc(NC(=O)c2cc(-c3cccnc3)nc3ccc(Br)cc23)cc(OC)c1 | / | -19.4% | / | /
CC(=O)CSc1nc(N)c(C#N)c(-c2cccs2)c1C#N | 3.2% | 17.7%[38.3 µM] | -10.0 | -6.1%
CCSc1nnc(-c2ccccc2SC)o1 | / | 11.2µM* | / | /
C[C@@H](N)/C(N)=N/O | -0.3%[11.4 µM] | 6.6% | / | 4.8%[11.4 µM]
COC(=O)CNc1n[nH]c(=S)[nH]c1=O | -1.9% | 11.2µM* | ? | 2.0%
CC1(C)[C@@H]2CC[C@]1(CC(=O)O)[C@H](Cl)C2 | 0.6%[11.4 µM] | 2.0% | / | 2.1%[11.4 µM]
Cc1cnc(CNc2ncncc2-c2ccccc2C(F)(F)F)cn1 | -11.3% | 0.7% | / | 16.3%
Cc1ccc2cc(CCNC(=O)CC(C)(C)C)c(=O)[nH]c2c1C | -2.0% | 12.6µM* | ? | /
COC(=O)[C@H]1C2CC3c4[nH]c5ccccc5c4CCN3CC2CC[C@@H]1O (some centres not stated) | / | -0.6% | / | /
Cc1ccc(S(=O)(=O)OCC(=O)O)cc1 | 0.7%[11.4 µM] | 1.4% | / | -9.4%[11.4 µM]
O=C(O)[C@H](C1NCCS1)N1C(=O)c2ccccc2C1=O (some centres not stated) | / | 2.3% | / | /
CO[C@@H]1/C=C\O[C@]2(C)Oc3c(C)c(O)c4c(O)c(cc(O)c4c3C2=O)NC(=O)/C(C)=C\C=C/[C@H](C)[C@@H](O)[C@H](C)[C@H](O)[C@H](C)[C@H](OC(C)=O)[C@@H]1C | 3.8%[11.4 µM] | / | / | -16.1%[11.4 µM]
Cc1ccc(C2C(C(=O)c3ccco3)=C(O)C(=O)N2c2nnc(C)s2)cc1 (configuration not stated) | 0.6% | 10µM* | ? | -11.2%
Cc1cc(C)c(NC(=O)CSc2nc3ccc(N4C(=O)c5ccccc5C4=O)cc3s2)c(C)c1 | / | -9.6% | / | /
Clc1cc(Cl)cc(Cl)c1 | -4.0% | 17.6% | / | -7.8%
CCN1CCN(C(=O)c2cc(-c3cccnc3)nc3ccc(Br)cc23)CC1 | 0.8% | 12.6µM* | -15.6 | 10.5%
COc1ccc(N2CSC3=C(C#N)C(c4cccs4)CC(=O)N3C2)cc1 (configuration not stated) | ? | 12.6µM* | -14.2 | 20µM*
SMILES | 12-hLO inh | IMPase Li cell | IMPase inh | ALOX15B inhib
COc1ccc(CCNC(=S)Nc2cccc(C)c2C)cc1 | ? | 10.4%[38.3 µM] | 8.5 | 25.1µM*
C=C(C)CC1Nc2ccccc2NC1CC(=C)C (configuration not stated) | -27.2% | 28.6%[38.3 µM] | 22.5 | 25.1µM*
COC(=O)c1sc(NC(=O)c2c(OC)cccc2OC)c(C#N)c1C | / | 11.2µM* | / | /
COc1ccc(S(=O)(=O)Nc2cc(Sc3ncn[nH]3)c(O)c3ccccc23)cc1 | ? | 65.0%[38.3 µM] | 20.5 | 3.98µM*
CN1CSC2=C(C#N)C(c3cccc(OCc4ccccc4)c3)CC(=O)N2C1 (configuration not stated) | -5.8% | 5.3%[38.3 µM] | -1.8 | ?
Cc1ccc(Sc2c(C)nn(C(=O)COc3ccccc3)c2C)cc1 | / | / | -3.0 | /
O=c1c2cccnc2[nH]c(=S)n1Cc1ccccc1 | 1.7% | 10µM* | 5.1 | /
CCOC(=O)c1c(-c2ccc(-c3ccccc3)cc2)csc1NC(=O)C1C2CCC(O2)C1C(=O)O (configuration not stated) | -6.2% | 14.2%[38.3 µM] | 4.4 | 20µM*
COc1cc(/C=N/N(C)c2ccccc2)cc(Cl)c1O | ? | 29.6%[38.3 µM] | 9.4 | 10µM*
N#Cc1cc(-c2ccccc2)cnc1Sc1ccc(Cl)cc1 | 1.2% | 0.7%[38.3 µM] | 2.5 | 11.5%
Cn1nnc2c(sc3nc(N4CCOCC4)c4c(c32)CCCC4)c1=O | 7.0% | 24.7%[38.3 µM] | -1.4 | -6.9%
Cc1ccc2oc(-c3ccc(C)c(NC(=O)Cc4cccs4)c3)nc2c1 | 2.2% | 12.6µM* | 2.0 | ?
COc1cc2c(C)nc3c(c(C)nn3-c3ccccc3)c2cc1OC | / | 11.2µM* | / | /
O[C@@H](c1cc(-c2ccccc2)nc2c1ccc1ccccc12)[C@@H]1CCCCN1 | -4.0%[11.4 µM] | / | / | 21.8%[11.4 µM]
CCOC(=O)c1ccc(N2CSC3=C(C#N)C(c4cccs4)CC(=O)N3C2)cc1 (configuration not stated) | -11.9% | 7.9%[38.3 µM] | -1.0 | -25.7%
COc1ccc(N2CSC3=C(C#N)C(c4ccc(OC)c(OC)c4)CC(=O)N3C2)c(OC)c1 (configuration not stated) | -6.5% | -11.4%[38.3 µM] | 5.9 | ?
O=C(Nc1nnc(-c2ccc(F)cc2)s1)C1CCN(S(=O)(=O)c2ccc(Cl)cc2)CC1 | -0.6% | 7.94µM* | / | /
COC(=O)C1=C(C(=O)OC)[C@@H]2N(C)c3ccccc3[C@@]23C[C@@H](CO)N(C(=O)c2cc(C)oc2C)C3=N1 | 0.2%[11.4 µM] | -14.1% | / | /
N#CC1=C2SCN(c3ccc(F)cc3)CN2C(=O)CC1c1cccc(F)c1 (configuration not stated) | ? | ? | -6.5 | ?
O=C(/C=C/c1ccc(O)c(O)c1)O[C@@H](C(=O)O)[C@@H](OC(=O)/C=C/c1ccc(O)c(O)c1)C(=O)O | -7.9% | 17.1% | / | 9.3%
CCOc1cccc(C2C(C(=O)c3ccc(C)o3)=C(O)C(=O)N2Cc2ccncc2)c1 (configuration not stated) | -3.4% | 10µM* | ? | -9.1%
S=c1[nH]nc(-c2cccnc2)o1 | 2.4% | -29.9%[38.3 µM] | -26.0 | 3.6%
COc1cc2cc(Br)cc(Br)c2nc1C | 5.4% | 12.6µM* | ? | 12.8%
CNc1ncnc2ccc(-c3ccccc3C#N)cc12 | / | -4.3% | / | -4.1%
COC(=O)CCCCCc1ccc(C(C)=O)s1 | -2.6% | 10µM* | ? | 0.3%
SMILES | 12-hLO inh | IMPase Li cell | IMPase inh | ALOX15B inhib
COc1ccccc1NC(=O)c1nnn(CC(=O)Nc2cccc(SC)c2)c1N | -5.2% | 6.31µM* | -8.8 | -5.4%
O=C(C1=C(O)C(=O)N(CCOCCO)C1c1cccs1)c1cccs1 (configuration not stated) | -7.2% | 7.94µM* | ? | 0.6%
O=C1C(Cl)=C(NC2CCc3ccccc32)C(=O)c2ncccc21 (configuration not stated) | -3.9% | 19.9% | / | ?
CC12CC[C@@H]3c4ccc(OP(=O)(O)O)cc4CCC3C1CCC2=O (some centres not stated) | -1.7%[11.4 µM] | 3.3% | / | -8.2%[11.4 µM]
COc1ccc(OC)c(NC(=O)CNC(=O)Cn2c(C)cc3ccccc3c2=O)c1 | 4.7% | 15.0%[38.3 µM] | -1.5 | 0.3%
O=C(C1=C(O)C(=O)N(CCc2ccccc2)C1c1cccnc1)c1ccco1 (configuration not stated) | -4.1% | 4.47µM* | ? | -4.5%
Cc1ccc(CNC(=O)CC2Nc3c4ccccc4nc(=S)n3C2=O)cc1 (configuration not stated) | / | 5.62µM* | / | /
O=c1c(CCc2ccccc2)nc2cnc(N3CCOCC3)nc2n1CCc1ccccc1 | / | 1.3% | / | -7.3%
CCCCOc1ccc(/C(O)=C2/C(=O)C(=O)N(Cc3cccnc3)C2c2ccncc2)c(C)c1 (configuration not stated) | 1.7% | 10µM* | / | /
CC1=C(C#N)c2nc(N)c(C#N)c(C)c2/C1=C\c1ccc(C)cc1 | -3.6% | 14.1%[38.3 µM] | 5.0 | 25.1µM*
CCOC(=O)c1ccccc1NC(=O)c1cncc(Br)c1 | -1.7% | 1.26µM* | ? | 6.1%
O=C(O)[C@H]1CCCC[C@@H]1c1c2ccc(=O)c(O)c-2oc2c(O)c(O)ccc12 | -14.5%[11.4 µM] | 2.0% | / | ?
Cc1ccc(S(=O)(=O)c2c(N)n(/N=C/c3ccco3)c3nc4ccccc4nc23)cc1C | ? | -31.2%[38.3 µM] | -12.3 | 12.6µM*
Cc1nnc(SCC(=O)Nc2nsc(-c3ccccc3)n2)s1 | 3.9% | 7.1%[38.3 µM] | -13.1 | -8.9%
